# PubChem BioAssay AID743294 (Broad Institute, 2014)
# Entries with a potency or affinity are not part of this list. Active and inactive are the calls of the source.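 How the source made its calls: active means compounds lowering fluorescence whose fitted half-maximal dose is at most twice the top valid dose; inconclusive means flat fit between -70% and -30%, or poor curve fit; inactive means the rest.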
# Biological target: Caspase-8 (Homo sapiens) (UniProt Q14790)
# Assay: caspase-8 inhibition counter-screen, dose response, selectivity assay for caspase-6 inhibitor project, biochemical, Z-IETD-R110 fluorescence, cherry-picked samples (AID 743294)
# Conditions: purified caspase-8, Z-IETD-R110 cleavage fluorescence; series mostly up to 35 µM
# Caspase-8 (Homo sapiens), sequence (Q14790 whole entry, looked up): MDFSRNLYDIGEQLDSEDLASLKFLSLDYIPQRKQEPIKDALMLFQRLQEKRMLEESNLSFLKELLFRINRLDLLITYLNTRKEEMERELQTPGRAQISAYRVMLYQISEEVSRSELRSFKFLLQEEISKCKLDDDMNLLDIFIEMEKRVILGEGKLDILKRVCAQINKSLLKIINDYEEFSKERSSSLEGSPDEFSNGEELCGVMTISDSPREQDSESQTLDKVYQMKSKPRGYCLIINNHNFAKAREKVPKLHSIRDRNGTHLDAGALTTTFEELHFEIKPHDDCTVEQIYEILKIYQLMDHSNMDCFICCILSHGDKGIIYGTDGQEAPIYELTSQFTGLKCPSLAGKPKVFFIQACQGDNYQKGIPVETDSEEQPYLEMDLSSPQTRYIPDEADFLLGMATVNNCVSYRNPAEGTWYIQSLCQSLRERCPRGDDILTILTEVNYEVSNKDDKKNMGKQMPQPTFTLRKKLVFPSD
row,Structure (SMILES),outcome
1,CC(Cc1ccc(O)cc1)NCC(O)c1ccc(O)c(O)c1 (configuration not stated),inactive
2,CN1CCc2cc3c(c4c2C1Cc1ccccc1-4)OCO3 (configuration not stated),inactive
